The source made the active and inactive calls.
How the values were obtained:
[1] = tested on: Plasmodium falciparum Sir2 (PF13_0152, Sir2A); test: pfSir2 binders on small-molecule microarrays, primary screen, biochemical, small-molecule microarray, 635 nm fluorescence (AID 1098); settings: small-molecule microarray binding, fluorescence 635 nm; higher = more signal;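 further: score merges spot fluorescence intensity with its signal-to-noise ratio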
[2] = small-molecule microarray binders of probe aDKK1, primary screen, biochemical, biotinylated probe, 635/667 nm fluorescence (AID 1099); settings: higher = more signal;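 further: score merges 667nm spot fluorescence with signal to noise across triplicate slides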
[3] = small-molecule microarray binders of probe aCHRDL2, primary screen, biochemical, biotinylated probe, 635/667 nm fluorescence (AID 1100); settings: higher = more signal
[4] = splicing luciferase reporter signal modulators, primary screen, spliceosome inhibition project, cell-based, HEK293, splice +/- reporter (AID 1101); settings: luminescence, 24 h, higher = more signal, called active from +8 up or from −8 down;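 further: HEK293 cells carrying a splicing-competent luciferase reporter gene; test concentration not given here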
[5] = biological target: Fibroblast growth factor 10 (Homo sapiens) (UniProt O15520); test: FGF10 binders on small-molecule microarrays, primary screen, biochemical, small-molecule microarray, 635 nm fluorescence (AID 1102); settings: FGF10 binding, fluorescence 635 nm, higher = more signal
Fibroblast growth factor 10 (Homo sapiens), sequence (O15520 whole entry, looked up): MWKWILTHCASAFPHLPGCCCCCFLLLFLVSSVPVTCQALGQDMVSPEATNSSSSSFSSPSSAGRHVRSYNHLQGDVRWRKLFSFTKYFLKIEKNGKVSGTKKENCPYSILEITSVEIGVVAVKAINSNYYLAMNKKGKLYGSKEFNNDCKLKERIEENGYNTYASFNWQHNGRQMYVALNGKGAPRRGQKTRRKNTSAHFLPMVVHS

[6] = tested on: glycogen synthase kinase-3 (GSK3A per assay name; protocol says GSK3B); test: GSK3 binders on small-molecule microarrays, primary screen, biochemical, small-molecule microarray, 635 nm fluorescence, GSK3A (AID 1103); settings: small-molecule microarray binding, fluorescence 635 nm; higher = more signal; further: the record names both GSK3A and GSK3B
[7] = biological target: Epidermal growth factor receptor (Homo sapiens) (UniProt P00533); test: EGFR binders on small-molecule microarrays, primary screen, biochemical, small-molecule microarray, 635 nm fluorescence (AID 1104); settings: EGFR binding, higher = more signal;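 further: score merges 667 nm emission intensity with spot signal to noise over triplicate slides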
Epidermal growth factor receptor (Homo sapiens), sequence (P00533 whole entry, looked up): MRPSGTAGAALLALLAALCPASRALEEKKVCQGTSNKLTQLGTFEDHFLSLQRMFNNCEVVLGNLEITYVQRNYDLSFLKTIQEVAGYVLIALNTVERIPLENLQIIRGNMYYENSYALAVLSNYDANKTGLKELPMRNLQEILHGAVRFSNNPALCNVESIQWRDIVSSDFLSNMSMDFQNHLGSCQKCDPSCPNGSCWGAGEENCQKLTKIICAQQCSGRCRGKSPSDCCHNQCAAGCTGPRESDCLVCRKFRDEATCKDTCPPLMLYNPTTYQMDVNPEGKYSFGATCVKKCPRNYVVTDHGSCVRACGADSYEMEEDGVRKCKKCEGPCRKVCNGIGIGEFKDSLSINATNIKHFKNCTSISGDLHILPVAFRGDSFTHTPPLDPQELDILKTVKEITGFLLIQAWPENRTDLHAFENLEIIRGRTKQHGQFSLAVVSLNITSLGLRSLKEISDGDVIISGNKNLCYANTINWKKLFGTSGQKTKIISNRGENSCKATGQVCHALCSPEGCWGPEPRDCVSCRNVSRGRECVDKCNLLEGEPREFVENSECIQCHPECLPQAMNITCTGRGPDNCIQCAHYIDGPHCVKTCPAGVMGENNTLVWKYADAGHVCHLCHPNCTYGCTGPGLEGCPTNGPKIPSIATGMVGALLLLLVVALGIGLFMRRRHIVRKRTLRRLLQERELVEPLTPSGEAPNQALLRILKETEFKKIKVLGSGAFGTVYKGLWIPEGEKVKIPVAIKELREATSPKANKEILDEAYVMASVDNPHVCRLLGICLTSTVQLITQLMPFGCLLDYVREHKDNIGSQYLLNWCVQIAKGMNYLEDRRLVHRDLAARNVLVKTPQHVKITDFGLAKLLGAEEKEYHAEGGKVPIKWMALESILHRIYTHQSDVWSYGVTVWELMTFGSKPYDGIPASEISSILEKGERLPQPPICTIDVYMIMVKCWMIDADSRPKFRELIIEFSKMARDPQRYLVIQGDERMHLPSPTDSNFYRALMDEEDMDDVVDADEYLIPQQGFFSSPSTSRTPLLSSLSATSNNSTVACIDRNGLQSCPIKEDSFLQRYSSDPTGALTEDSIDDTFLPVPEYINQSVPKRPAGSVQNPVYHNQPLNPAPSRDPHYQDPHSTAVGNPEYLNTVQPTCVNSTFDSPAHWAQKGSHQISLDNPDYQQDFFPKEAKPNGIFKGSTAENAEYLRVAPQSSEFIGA

[8] = biological target: Follistatin-related protein 3 (Homo sapiens) (UniProt O95633); test: FSTL3 binders on small-molecule microarrays, primary screen, biochemical, small-molecule microarray, 635 nm fluorescence (AID 1105); settings: FSTL3 binding, higher = more signal;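 further: score merges emission near 667 nm and signal to noise per printed spot across three slides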
Follistatin-related protein 3 (Homo sapiens), sequence (O95633 whole entry, looked up): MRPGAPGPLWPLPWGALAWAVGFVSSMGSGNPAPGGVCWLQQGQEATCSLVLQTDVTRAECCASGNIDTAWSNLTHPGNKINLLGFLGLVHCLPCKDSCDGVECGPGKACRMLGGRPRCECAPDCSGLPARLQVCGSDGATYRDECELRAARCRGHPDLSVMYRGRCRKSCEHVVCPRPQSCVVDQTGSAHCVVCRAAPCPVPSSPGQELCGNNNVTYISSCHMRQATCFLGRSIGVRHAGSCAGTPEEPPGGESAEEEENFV

[9] = biological target: Dickkopf-related protein 1 (Homo sapiens) (UniProt O94907); test: DKK1 binders on small-molecule microarrays, primary screen, biochemical, small-molecule microarray, 635 nm fluorescence scan (AID 1106); settings: DKK1 binding, higher = more signal;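 further: score merges emission near 667 nm with signal to noise over three replicate slides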
Dickkopf-related protein 1 (Homo sapiens), sequence (O94907 whole entry, looked up): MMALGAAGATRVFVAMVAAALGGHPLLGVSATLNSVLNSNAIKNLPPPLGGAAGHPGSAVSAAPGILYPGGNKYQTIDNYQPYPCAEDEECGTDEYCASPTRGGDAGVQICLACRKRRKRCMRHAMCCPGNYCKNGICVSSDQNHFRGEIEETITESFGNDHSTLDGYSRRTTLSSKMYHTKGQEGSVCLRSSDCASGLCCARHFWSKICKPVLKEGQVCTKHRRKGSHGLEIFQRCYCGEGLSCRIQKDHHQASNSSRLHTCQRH

[10] = tested on: Inhibin beta A chain (activin A); test: INHBA (activin A) binders on microarrays, primary screen, biochemical, small-molecule microarray, 635 nm fluorescence scan (AID 1107); settings: small-molecule microarray binding, higher = more signal;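 further: mouse activin A protein probed at 4.33 µg/mL on printed slides; score merges bound-protein fluorescence near 667 nm with spot signal-to-noise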
[11] = tested on: Human papillomavirus type 1a protein E7 (residues 44-93); test: HPV1a E7 fragment binders on microarrays, primary screen, biochemical, small-molecule microarray, residues 44-93, 635 nm fluorescence (AID 1108); settings: small-molecule microarray binding, fluorescence 635 nm; higher = more signal;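 further: E7 fragment applied at 1 µg/mL in TBST for 1 h at 4 C; score combines spot fluorescence with its signal to noise ratio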
[12] = modulators of HCV replicon luciferase signal, primary screen, HCV replication inhibitor project, Huh7 cells, luciferase reporter (AID 1109); settings: 48 h, higher = more signal;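 further: huh7 hepatoma cells harbouring a luciferase neomycin HCV replicon reporter; luciferase luminescence as measure of HCV replicon replication; test concentration not given here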
[13] = biological target: Left-right determination factor 2 (Homo sapiens) (UniProt O00292); test: LEFTY2 binders on small-molecule microarrays, primary screen, biochemical, small-molecule microarray, 635 nm fluorescence scan (AID 1110); settings: LEFTY2 binding, higher = more signal
Left-right determination factor 2 (Homo sapiens), sequence (O00292 whole entry, looked up): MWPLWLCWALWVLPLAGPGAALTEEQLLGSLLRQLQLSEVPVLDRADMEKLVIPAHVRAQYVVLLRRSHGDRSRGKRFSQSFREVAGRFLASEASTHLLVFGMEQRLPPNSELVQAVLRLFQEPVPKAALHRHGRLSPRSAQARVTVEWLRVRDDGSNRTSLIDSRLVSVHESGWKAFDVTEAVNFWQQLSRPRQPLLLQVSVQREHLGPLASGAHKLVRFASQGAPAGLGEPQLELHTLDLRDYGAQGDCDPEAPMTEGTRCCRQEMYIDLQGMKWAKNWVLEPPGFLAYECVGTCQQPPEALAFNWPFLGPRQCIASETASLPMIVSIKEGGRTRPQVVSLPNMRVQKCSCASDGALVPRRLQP

[14] = biological target: Calmodulin-1 (Homo sapiens) (UniProt P0DP23); test: CALM1 binders on microarrays, EGTA buffer, profiling panel, biochemical, small-molecule microarray, Cy5-labelled CALM1 (AID 1111); settings: Cy5-CALM1 binding fluorescence, higher = more signal;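 further: labelled calmodulin applied in Tris saline Tween buffer holding calcium plus EGTA and DTT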
[15] = biological target: Calmodulin-1 (Homo sapiens) (UniProt P0DP23); test: calcium-bound CALM1 binders on microarrays, profiling panel, artefact control for SMM control-protein annotation, biochemical, small-molecule microarray, Cy5-labelled CALM1, plus calcium (AID 1112); settings: Cy5-CALM1 binding fluorescence, higher = more signal;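 further: score merges spot fluorescence with signal to noise from triplicate slides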
[16] = small-molecule microarray binders of probe aWnt5a, primary screen, biochemical, biotinylated probe, 635/667 nm fluorescence (AID 1113); settings: higher = more signal;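 further: score merges 667 nm fluorescence intensity with signal-to-noise per printed feature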
[17] = small-molecule microarray binders of probe aShh, primary screen, biochemical, biotinylated probe, 635/667 nm fluorescence (AID 1114); settings: higher = more signal;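 further: probe is biotin-labelled aShh protein from a stem cell growth factor screen; measures binding of labelled protein to compounds printed on the slide; score merges feature fluorescence at 667 nm with signal-to-noise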
[18] = small-molecule microarray binders of probe aNog, primary screen, biochemical, biotinylated probe, 635/667 nm fluorescence (AID 1115); settings: higher = more signal;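 further: probe is biotinylated aNog protein used at 0.15 µg/mL for 1 h at 4 C; z-score combines 667 nm fluorescence of each spot with its signal to noise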
[19] = biological target: Torsin-1A-interacting protein 1 (Homo sapiens) (UniProt Q5JTV8); test: LAP1 binders from COS7 cell lysate, primary screen, small-molecule microarray, 635/667 nm fluorescence (AID 1116); settings: COS7-hLAP1 lysate binding, 635 nm fluorescence, higher = more signal
Torsin-1A-interacting protein 1 (Homo sapiens), sequence (Q5JTV8 whole entry, looked up): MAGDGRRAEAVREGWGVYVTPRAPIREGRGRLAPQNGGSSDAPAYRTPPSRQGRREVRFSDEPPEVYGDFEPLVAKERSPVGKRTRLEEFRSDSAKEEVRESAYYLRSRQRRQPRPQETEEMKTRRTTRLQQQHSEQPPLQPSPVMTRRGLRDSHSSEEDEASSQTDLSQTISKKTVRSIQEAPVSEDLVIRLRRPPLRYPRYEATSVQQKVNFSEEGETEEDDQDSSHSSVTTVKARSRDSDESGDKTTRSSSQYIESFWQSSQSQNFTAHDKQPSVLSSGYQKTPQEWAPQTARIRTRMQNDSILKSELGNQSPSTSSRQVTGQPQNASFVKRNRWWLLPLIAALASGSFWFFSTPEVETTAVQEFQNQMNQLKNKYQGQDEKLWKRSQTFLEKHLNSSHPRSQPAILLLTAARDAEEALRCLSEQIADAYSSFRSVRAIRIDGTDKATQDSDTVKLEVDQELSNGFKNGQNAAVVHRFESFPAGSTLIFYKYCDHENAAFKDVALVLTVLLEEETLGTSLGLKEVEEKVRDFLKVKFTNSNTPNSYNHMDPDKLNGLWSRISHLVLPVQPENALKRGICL

[20] = biological target: Alpha-bungarotoxin (Bungarus multicinctus) (UniProt P60615); test: alpha-bungarotoxin binders on microarray, profiling panel, artefact control for SMM control protein annotation, biochemical, small-molecule microarray, Alexa647 label, 635/667 nm fluorescence (AID 1117); settings: alpha-BTX-A647 binding fluorescence, higher = more signal
Alpha-bungarotoxin (Bungarus multicinctus), sequence (P60615 whole entry, looked up): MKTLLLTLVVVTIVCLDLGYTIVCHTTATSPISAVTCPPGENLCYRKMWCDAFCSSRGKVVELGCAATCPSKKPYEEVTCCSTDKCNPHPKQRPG

Compound	composite z-score [1]	composite z-score [2]	composite z-score [3]	z-score [4]	composite z-score [5]	composite z-score [6]	composite z-score [7]	composite z-score [8]	composite z-score [9]	composite z-score [10]	composite z-score [11]	z-score [12]	composite z-score [13]	composite z-score [14]	composite z-score [15]	composite z-score [16]	composite z-score [17]	composite z-score [18]	composite z-score [19]	composite z-score [20]
O=C(CS)NCCCCCNC(=O)[C@@H]1C[C@@H]2C(=O)NCC(=O)N2[C@@H]1c1ccc(O)cc1	0.793	-0.179	0.347	0.0774 (inactive)	0.528	0.692	0.17	0.157	-0.109	0.606	0.722	0.627	0.31	-0.0523	-0.109	-0.165	-0.0709	-0.122	-0.0104	-0.581
COc1ccc([C@H]2C[C@H]3C(I)=C[C@@H]2C(=O)[C@]32CO2)cc1	0.802	0.168	-0.206	-0.568 (inactive)	0.66	-0.611	-0.0989	0.926	0.726	0.508	-1.2	-3.32	0.178	-0.978	-1.53	-0.222	-0.407	-0.1	0.498	0.957
COC(=O)C(CC#Cc1ccc2c(c1)[C@]1(C(=O)N2)[C@H](c2ccc(O)cc2)N2[C@H](c3ccccc3)[C@H](c3ccccc3)OC(=O)[C@H]2[C@@H]1C(=O)N1CCN(c2ncccn2)CC1)C(=O)OC	1.69	0.534	0.508	-0.84 (inactive)	0.621	1.03	0.116	0.655	0.0879	0.126	0.584	-0.305	-0.0195	1.1	-0.0671	-0.0748	-0.0143	0.36	0.683	2.4
C=CCN(Cc1ccccc1)C(=O)C(c1cccs1)N(C(=O)/C=C\C(=O)O)c1ccc(CCOCCO)cc1 (stereo not given)	1.33	-0.291	0.486	-1.2 (inactive)	-2.15	-1.28	-1.43	-1.27	-2.18	-0.753	-0.774	0.386	-2.57	-0.722	0.665	-0.191	-0.138	-0.242	-0.678	-1.84
COC(=O)[C@@]1(Cc2ccc(OC)cc2)[C@H]2c3cc(C(=O)N4CCCC4)n(Cc4nc5ccccc5[nH]4)c3C[C@H]2CN1C(=O)c1ccccc1	1.36	1.48	1.34	-1.29 (inactive)	0.77	0.54	0.206	1.05	-0.49	1.28	1.38	-2.61	-0.413	2.7	1.54	0.216	0.215	2.39	2.79	1.07
CC(=O)Nc1cc(Br)ccc1C(=O)NCc1ccccc1	0.695	-0.0601	0.416	-0.508 (inactive)	-0.158	0.0021	-0.274	-0.187	-0.221	0.305	1.09	-0.0162	-0.174	0.851	0.517	-0.0346	-0.16	-0.196	0.341	0.809
CC[C@@H]1C=C(C(=O)O)[C@H](c2ccc(C)cc2)N1S(=O)(=O)c1ccc(C)cc1	0.66	0.0882	0.335	0.243 (inactive)	0.227	0.745	-0.0708	0.534	-0.357	0.236	0.878	-0.315	-0.925	0.846	0.515	-0.096	0.0048	-0.126	0.24	0.671
[N-]=[N+]=Nc1ccccc1C[C@@]1(C(=O)N2CCCCC2)N=C(c2ccc(OCCCO)cc2)O[C@@H]1c1ccccc1N=[N+]=[N-]	0.95	1.32	1.32	0.766 (inactive)	0.914	1.05	0.105	0.673	-0.0252	1.59	0.869	-2.71	-0.145	1.6	1.04	0.151	0.778	0.353	0.71	2.09
CS(=O)(=O)CCOC(=O)C1=CC(CCCO)=CC(c2ccc(CN3CCCC3)cc2)N(Cc2cccc(OC(F)(F)F)c2)C=C1C(=O)OCCS(C)(=O)=O (stereo not given)	1.02	0.275	0.367	0.0999 (inactive)	1.19	0.997	0.582	0.945	0.468	1.32	1.22	-2.99	0.558	0.784	0.217	0.133	0.0434	-0.149	1.17	0.822
CC(C)NC(=O)[C@@]1(Cc2ccccc2I)c2ccccc2C(=O)N(Cc2ccccc2Cl)[C@H]1c1ccc(CO)cc1	0.972	0.13	0.156	-0.833 (inactive)	1.1	1.16	0.355	0.575	0.533	0.529	1.37	-1.97	0.45	0.789	-0.129	0.0077	0.0062	0.0139	0.795	1.28
CC=CC(O)C1C=CC2C(=O)N(C)C(=O)C2N1N(c1ccccc1)c1ccccc1 (stereo not given)	0.293	-0.0262	0.211	1.06 (inactive)	0.128	-0.343	1.19	-0.315	0.653	1.12	-1.28	-0.332	0.36	-0.54	-1.3	-0.104	-0.0769	-0.0281	1.13	0.721
C=CC[C@]1(C(=O)N2CCOCC2)N=C(c2ccc(OCCCO)cc2)O[C@H]1c1ccccc1N=[N+]=[N-]	0.945	0.779	1.17	-1.23 (inactive)	0.95	1.29	0.23	0.673	-0.201	1.09	1.47	-1.43	0.258	1.47	0.667	0.0839	0.308	1.76	1.9	0.92

Source: PubChem BioAssay
